Compounds without any hit were thinned out: in the full panel of roughly 83,000, 20% have a hit.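 Values shown are percent growth following 48 h exposure of cells in 96-well plates to a single concentration of compound; below 10 was considered active.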 Values without a mark were called inactive. Active and inactive are the calls of the source.
system: SK-MEL-28 melanoma; assay: NCI-60 one-dose screen, 48 h (100 = growth as untreated, 0 = no growth, -100 = all killed); conditions: 10 µM unless noted

Structure (SMILES)	growth
N#C/C(=C\c1ccc(Br)cc1)n1nnc2cccc(F)c21	49.5%
COc1cc2oc(-c3cccc(C(=O)Nc4ccc(Cl)cc4)c3)cc(=O)c2c(OC)c1OC	-9.19% (active)
CS(=O)(=O)c1ccc(-c2cc(-c3nnc(SCC(=O)Nc4ccc(C(=O)/C=C/c5ccc(Cl)cc5)cc4)n3-c3ccccc3)c3ccccc3n2)cc1	103%
COc1ccccc1OCC(=O)N1CCCCCC1	101%
COc1cc2nc(-c3ccc(C(F)(F)F)cc3)cc(OCCCN3CCCCC3)c2cc1OC	51.4%
COc1ccc2c(Nc3ccc(NS(C)(=O)=O)cc3)c3ccccc3nc2c1	-13.5% (active)
C=CCn1c(SCC(=O)Nc2ccc(C(=O)/C=C/c3cc(OC)c(OC)c(OC)c3)cc2)nnc1-c1cc(-c2ccc(S(C)(=O)=O)cc2)nc2ccccc12	108%
CN(C)c1ccc(-c2c(C#N)c(N)n3nc(N)c(C#N)c3c2C#N)cc1	96.3%
CCCCCN1C=C/C(=C\C(=O)N(C)c2cccc3ccccc23)c2ccccc21	107%
CCCCCOc1ccc(/C=N/Nc2cc(C)nc3ccc(Br)cc23)cc1	-74.3% (active)
COc1cccc(C(Cc2ccccc2)Nc2ccccc2)c1OC (stereo not given)	107%
Cc1ccc(Nc2cc(=S)nc(N)[nH]2)cc1C	101%
O=S(=O)(O)c1cc(O)c2c(N=Nc3ccc(Nc4ccccc4)c4c(S(=O)(=O)O)cccc34)cc(S(=O)(=O)O)cc2c1	111%
COc1cc2c(cc1[N+](=O)[O-])-c1ccc([N+](=O)[O-])cc1/C2=N\O	99.7%
CS(=O)(=O)OCCN(CCOS(C)(=O)=O)c1ccc(/C=N/Nc2ccc([N+](=O)[O-])cc2[N+](=O)[O-])cc1	95.7%
COc1cc2c(cc1[N+](=O)[O-])-c1ccc([N+](=O)[O-])cc1/C2=N/NC(N)=S	95.4%
CN(C)C(C(N)=O)c1ccc(Cl)cc1 (stereo not given)	101%
CC(C)(C)OC(=O)N1CCN(c2ccc(N)cc2)C(=O)C1	104%

Structure (SMILES)	growth
CC(=O)OCC(=O)C1(O)C(C)CC2C3C=C(C)C4=Cc5c(cnn5-c5ccccc5)CC4(C)C3C(O)CC21C (stereo not given)	35.3%
Cc1ccc(C2C3CC4CCCCC4N3[C@@]3(C(=O)Nc4cc(Cl)ccc43)C2C(=O)c2nc3ccccc3[nH]2)cc1 (stereo not given in full)	66.2%
COc1ccc(-n2cc(-c3cc(OC)c(OC)c(OC)c3)n(C(C)=O)c2=O)cc1	115%
C=C(C)[C@@H]1CC[C@]2(C(=O)N3CCN(C)CC3)CC[C@]3(C)[C@H](CC[C@@H]4[C@@]5(C)CCC(=O)C(C)(C)[C@@H]5CC[C@]43C)[C@@H]12	92.7%
NC(=S)N/N=C(/c1ccccc1)c1ccccc1N	109%
COc1ccc(C(=O)c2cc(C)c(OC)c(C)c2)c(OC)c1N(C(=O)C(Cl)Cl)C(=O)C(Cl)Cl	49.8%
c1ccc(-c2nn(-c3ccccc3)[n+](-c3ccccc3-c3ccccc3)n2)cc1	48.7%
COc1ccc2c(c1)OC13Oc4cc(OC)ccc4C=C1CCCC3=C2	63%
CC(O)(CO)c1ccccc1 (stereo not given)	102%
O=C(Nc1nc(-c2ccccc2Cl)cs1)c1cc(-c2ccccc2)nc2ccc(Cl)cc12	70.8%
COC(=O)N[C@H]1CCc2cc(OC)c(OC)c(OC)c2-c2ccc(SC)c(=O)cc21	56.9%
CCOC(=O)N1CCc2c(sc3nc4nc[nH]n4c(=O)c23)C1	115%
CCOC(=O)c1c(C)nc2c(c1N)C(=O)C(=O)N2Cc1ccc(C(F)(F)F)cc1	74.8%
CC(=O)c1cccc(NS(=O)(=O)c2cccc(C(=O)Nc3ccc(Br)cc3)c2)c1	71.3% [25 µM]
COc1ccccc1C(C[N+](=O)[O-])c1c(-c2ccccc2)[nH]c2cc(C)ccc12 (stereo not given)	78.9%
CCCC1C(C(=O)OCC)=C(N)Oc2cc(O)ccc21 (stereo not given)	114%
Cc1ccc(C(=O)Nc2ccccc2C(=O)N/N=C(\c2ccccc2)c2ccccn2)cc1	32.4%
